Assay [1] is described as follows: qHTS assay to test for compound auto fluorescence at 535 nm (green) in HEK293 cells (AID 720680). Also: % is scaled to controls: 0 for no effect and ±100 for the full control effect.
Assay [2] in a line: qHTS assay to test for compound auto fluorescence at 460 nm (blue) in HEK293 cell free culture (AID 720681). Also: % is scaled to controls: 0 for no effect and ±100 for the full control effect. The essentials:
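Blue fluorescence (Ex 405/Em 460 nm, triamterene-equivalent) was read immediately after pin transfer of compound or DMSO into medium (DMEM, 10% FBS) without cells.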
Background: In qHTS, concentration-response curves come from the screen itself.

A short description of assay [3]: qHTS assay to test for compound auto fluorescence at 535 nm (green) in HEK293 cell free culture (AID 720682). Also: % is scaled to controls: 0 for no effect and ±100 for the full control effect. The essentials:
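Green-channel intensity (Ex/Em 485/535 nm) was recorded from compound-treated wells containing only DMEM with 10% FBS. Fluorescein provided the equivalency standard.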

The nature of assay [4]: qHTS assay to test for compound auto fluorescence at 590 nm (red) in HEK293 cell free culture (AID 720683). Also: % is scaled to controls: 0 for no effect and ±100 for the full control effect. The essentials:
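Red-channel autofluorescence of compounds in culture medium (DMEM, 10% FBS), no cells, measured at 540/590 nm. Rose Bengal sodium is the reference fluorophore for equivalence.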

The nature of assay [5]: qHTS assay to test for compound auto fluorescence at 590 nm (red) in HepG2 cell free culture (AID 720684). Also: % is scaled to controls: 0 for no effect and ±100 for the full control effect. The essentials: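 Plate contents were MEM with 10% FBS plus test compound or DMSO, no cells. Fluorescence was recorded with 540 nm excitation and 590 nm emission.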
Assay [6] is described as follows: qHTS assay to test for compound auto fluorescence at 460 nm (blue) in HepG2 cell free culture (AID 720685). Also: % is scaled to controls: 0 for no effect and ±100 for the full control effect. The essentials:
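Compound (23 nL) or DMSO pinned into cell-free MEM with 10% FBS; blue fluorescence read at 405/460 nm excitation/emission, expressed as auto-fluorescence equivalency to triamterene.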

Assay [7] in a line: qHTS assay to test for compound auto fluorescence at 535 nm (green) in HepG2 cell free culture (AID 720686). Also: % is scaled to controls: 0 for no effect and ±100 for the full control effect.
The nature of assay [8]: qHTS assay to test for compound auto fluorescence at 460 nm (blue) in HepG2 cells (AID 720687). Also: % is scaled to controls: 0 for no effect and ±100 for the full control effect. An outline of the steps:
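Blue-channel autofluorescence (Ex/Em 405/460 nm, triamterene-equivalent) was measured after 1 hr compound exposure at 37 C, 5% CO2. Cells were HepG2, plated overnight at 37 C in MEM plus 10% FBS.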

Assay [9] can be described thus: qHTS assay to identify small molecule antagonists of the glucocorticoid receptor (GR) signaling pathway - cell viability counter screen (AID 720693). Also: % is scaled to controls: 0 for no effect and ±100 for the full control effect; nearly all actives have a fitted effect of over 55% in size.
Assay [10] is described as follows: qHTS assay for identifying genotoxic compounds that show differential cytotoxicity against isogenic chicken DT40 cell lines with known DNA damage response pathways - wild type cell line (AID 743012). Also: nearly all actives have a fitted effect of over 60% in size. Also: potency is read from the fitted curve at half-maximal effect. An outline of the steps: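 First, wild type DT40 cells were plated at 300 per well and equilibrated about 0.5 h at 37 C/5% CO2. Next, compounds in DMSO were added and exposure lasted 40 h. Finally, CellTiter-Glo was added for 30 min at room temperature and luminescence recorded.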

The nature of assay [11]: qHTS assay for identifying genotoxic compounds that show differential cytotoxicity against isogenic chicken DT40 cell lines with known DNA damage response pathways - Rev3 mutant cell line (AID 743014). Also: nearly all actives have a fitted effect of over 55% in size. Also: potency is read from the fitted curve at half-maximal effect.
Assay [12] in a line: qHTS assay for identifying genotoxic compounds that show differential cytotoxicity against isogenic chicken DT40 cell lines with known DNA damage response pathways - Rad54/Ku70 mutant cell line (AID 743015). Also: nearly all actives have a fitted effect of over 60% in size. Also: potency is read from the fitted curve at half-maximal effect.
Assay [13] in a line: qHTS assay to identify small molecule antagonists of the androgen receptor (AR) signaling pathway - cell viability counter screen (AID 743033; also: % is scaled to controls: 0 for no effect and ±100 for the full control effect; nearly all actives have a fitted effect of over 45% in size).
Assay [14] in a line: qHTS assay to identify small molecule antagonists of the androgen receptor (AR) signaling pathway using the MDA cell line - cell viability counter screen (AID 743041; also: nearly all actives have a fitted effect of over 45% in size; also: potency is read from the fitted curve at half-maximal effect). An outline of the steps:
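R1881-driven MDA-kb2 AR-luc cells, 3,000/well, were dosed with library compounds for 16 h; cell health came from CellTiter-Fluor fluorescence in the reporter wells.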

Assay [15] in a line: qHTS assay to identify small molecule antagonists of the thyroid receptor (TR) signaling pathway - cell viability counter screen (AID 743064). Also: nearly all actives have a fitted effect of over 50% in size. Also: potency is read from the fitted curve at half-maximal effect. An outline of the steps:
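In rat pituitary GH3.TRE-Luc reporter cells co-exposed to compound and 1 nM T3 for 23.5 h, cytotoxicity was assessed with CellTiter-Fluor in the same wells, read by fluorescence.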

The target of assay [16] is Androgen receptor (Homo sapiens) (UniProt P10275). The assay can be described thus: qHTS assay to identify small molecule agonists of the androgen receptor (AR) signaling pathway (AID 743036; active = well fitted activation curve with a large enough effect in the signal ratio in the repeat runs, with a control signal flat, not every such curve was filed as active; the % refers to the signal ratio; also: % is scaled to controls: 0 for no effect and ±100 for the full control effect). The essentials:
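Cell-based FRET reporter assay: HEK293 line with a UAS-beta-lactamase construct, compounds added in DMSO, 16 h exposure at 37C, then 2 h substrate step at room temperature and fluorescence intensity read.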

Assay [17] shares this target. The assay can be described thus: qHTS assay to identify small molecule agonists of the androgen receptor (AR) signaling pathway using the MDA cell line (AID 743040; also: % is scaled to controls: 0 for no effect and ±100 for the full control effect; nearly all actives have a fitted effect of over 20% in size). The essentials:
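After a 5 h incubation at 37C and 0% CO2, MDA-kb2 reporter cells were dosed with compounds in DMSO and kept 16 h under the same conditions. Luciferase activity was then read as luminescence with ONE-Glo.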

Assay [18] shares this target. The assay can be described thus: qHTS assay to identify small molecule antagonists of the androgen receptor (AR) signaling pathway using the MDA cell line (AID 743042; also: % is scaled to controls: 0 for no effect and ±100 for the full control effect; nearly all actives have a fitted effect of over 55% in size). An outline of the steps:
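Antagonist mode: compounds plus R1881 agonist added to MDA-kb2 AR-luc cells, incubated 16 h at 37C. Luciferase reporter luminescence quantified, with multiplexed CellTiter-Fluor readout for cell viability.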

Assay [19] concerns the target Glucocorticoid receptor (Homo sapiens) (UniProt P04150). Description: qHTS assay to identify small molecule agonists of the glucocorticoid receptor (GR) signaling pathway (AID 720691; active = well fitted activation curve with a large enough effect in the signal ratio in the repeat runs, not every such curve was filed as active; the % refers to the signal ratio; also: % is scaled to controls: 0 for no effect and ±100 for the full control effect). The essentials:
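qHTS in GR-bla HeLa cells: 4 h settling at 37 C/5% CO2, 18 h compound incubation at 37 C, 2 h LiveBLAzer B/G FRET substrate at room temperature, fluorescence intensity measured.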

Assay [20] shares this target. Description: qHTS assay to identify small molecule antagonists of the glucocorticoid receptor (GR) signaling pathway (AID 720692; active = well fitted inhibition curve with a large enough effect in the signal ratio in the repeat runs, not every such curve was filed as active; the % refers to the signal ratio; also: potency is read from the fitted curve at half-maximal effect). The essentials:
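Inhibition of glucocorticoid signalling is measured in HeLa cells with a GRE-controlled beta-lactamase reporter; cells are co-treated with compound and 5 nM dexamethasone (final) for 18 h before FRET substrate readout.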

Molecules are shown by their SMILES. Unmarked numbers belong to inactive results. Inconclusive results are not listed. Active and inactive are the calls of the source. Unless noted, calls follow the shape of the dose curve; as a rule, active = well fitted curve in the direction sought with a large enough effect in the repeat runs; inconclusive = weak or mixed curves; inactive = no such curve, though single readings can be large; an effect the other way counts as inactive or inconclusive.

Glucocorticoid receptor (Homo sapiens), sequence (P04150 whole entry, looked up): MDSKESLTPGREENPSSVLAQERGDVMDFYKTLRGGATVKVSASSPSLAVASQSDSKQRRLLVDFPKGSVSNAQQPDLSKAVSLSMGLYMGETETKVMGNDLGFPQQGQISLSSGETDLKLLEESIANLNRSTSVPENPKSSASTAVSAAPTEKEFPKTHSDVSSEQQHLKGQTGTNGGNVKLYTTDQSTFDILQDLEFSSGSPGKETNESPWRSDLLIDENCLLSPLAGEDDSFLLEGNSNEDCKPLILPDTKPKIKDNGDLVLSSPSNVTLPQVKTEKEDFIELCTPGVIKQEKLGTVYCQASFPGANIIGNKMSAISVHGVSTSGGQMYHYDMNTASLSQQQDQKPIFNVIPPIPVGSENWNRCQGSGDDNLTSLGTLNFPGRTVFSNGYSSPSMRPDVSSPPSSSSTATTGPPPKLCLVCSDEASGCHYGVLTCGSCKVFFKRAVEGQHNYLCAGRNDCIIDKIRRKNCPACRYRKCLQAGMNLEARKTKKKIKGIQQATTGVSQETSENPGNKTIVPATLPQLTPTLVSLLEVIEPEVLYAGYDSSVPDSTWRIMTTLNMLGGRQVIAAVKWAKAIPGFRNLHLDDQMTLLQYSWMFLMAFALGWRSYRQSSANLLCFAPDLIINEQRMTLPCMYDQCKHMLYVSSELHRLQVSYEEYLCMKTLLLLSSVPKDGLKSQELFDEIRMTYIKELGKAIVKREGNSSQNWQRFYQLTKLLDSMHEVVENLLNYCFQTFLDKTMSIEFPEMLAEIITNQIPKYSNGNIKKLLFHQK
Androgen receptor (Homo sapiens), sequence (P10275 whole entry, looked up): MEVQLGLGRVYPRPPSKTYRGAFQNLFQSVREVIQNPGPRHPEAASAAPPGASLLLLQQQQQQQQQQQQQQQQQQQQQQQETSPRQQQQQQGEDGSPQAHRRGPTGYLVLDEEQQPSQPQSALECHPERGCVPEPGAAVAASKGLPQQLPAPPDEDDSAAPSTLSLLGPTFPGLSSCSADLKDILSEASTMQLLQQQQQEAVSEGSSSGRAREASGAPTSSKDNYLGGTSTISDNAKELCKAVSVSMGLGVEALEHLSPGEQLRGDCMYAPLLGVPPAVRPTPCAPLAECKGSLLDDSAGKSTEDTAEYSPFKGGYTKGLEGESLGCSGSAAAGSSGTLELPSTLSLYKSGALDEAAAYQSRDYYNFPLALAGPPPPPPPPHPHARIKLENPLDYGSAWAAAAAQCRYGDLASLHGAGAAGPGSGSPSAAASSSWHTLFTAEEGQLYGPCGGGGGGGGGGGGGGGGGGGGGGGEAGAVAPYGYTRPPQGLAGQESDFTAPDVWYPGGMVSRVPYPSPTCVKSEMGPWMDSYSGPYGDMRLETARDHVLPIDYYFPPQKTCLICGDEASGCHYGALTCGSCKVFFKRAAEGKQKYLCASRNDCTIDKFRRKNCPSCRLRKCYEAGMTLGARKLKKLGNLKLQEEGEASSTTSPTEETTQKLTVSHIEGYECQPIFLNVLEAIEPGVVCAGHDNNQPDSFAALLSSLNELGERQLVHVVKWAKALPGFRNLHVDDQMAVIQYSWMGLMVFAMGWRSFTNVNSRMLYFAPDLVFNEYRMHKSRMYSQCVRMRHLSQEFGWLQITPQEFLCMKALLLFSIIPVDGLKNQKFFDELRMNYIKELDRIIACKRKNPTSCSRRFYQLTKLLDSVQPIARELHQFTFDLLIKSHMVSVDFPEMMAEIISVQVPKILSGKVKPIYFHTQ

`Cc1cc(S(=O)(=O)O)ccc1N=Nc1c(O)ccc2ccccc12`: the outcome in assay [1], in assay [3], in assay [4], in assay [5] and in assay [7] was inactive. In addition, the Potency result in assay [2], in assay [6], in assay [8], in assay [9], in assay [10] and in [12] was “inactive” in each case. Further, in assay [13], the Potency entry was “inactive”. Besides, the Potency was 61.1 µM (active) in [11], 30.6 µM (active) in assay [14] and 17.2 µM (active) in assay [15].

Consider `Nc1ccc(Cl)cc1[N+](=O)[O-]`, for which the result in [1], in assay [3], in assay [4], in assay [5] and in assay [7] was inactive. In addition, the Potency result in assay [2], in [6], in assay [8], in assay [9], in assay [10] and in assay [12] was “inactive” in each case. Also, the Potency result in [13], in assay [16], in [17], in assay [14] and in assay [18] was “inactive” throughout.

With `CC(=O)CC(c1ccc([N+](=O)[O-])cc1)c1c(O)c2ccccc2oc1=O` (stereo not given), in [1], the fluorescence, % of fluorescein is 0.0049% [at 18.6 µM]. The fluorescence, % of fluorescent control in [2] is -0.0081% [at 18.6 µM]; in assay [4], -0.0043% [at 18.6 µM]; in assay [6], -0.0473% [at 18.6 µM]; in [8], -0.107% [at 18.6 µM]. The activity change in assay [3] was 0.0438% [at 18.6 µM]. Moreover, in assay [5], the fluorescence, % of Rose Bengal is 0.571% [at 18.6 µM]. Moreover, the fluorescence, % of fluorescein control in assay [7] was 0.0092% [at 18.6 µM]. For the same molecule, the Potency entry in [9], in [10], in assay [11], in [12], in [13] and in assay [14] was “inactive” in each case.

For the molecule `CCOC(=O)C(C)Oc1ccc(Oc2nc3ccc(Cl)cc3o2)cc1` (stereo not given), the molecule was called inactive in assay [1], in assay [3], in [4], in assay [5] and in [7]. For the same molecule, the Potency result in [2], in assay [6], in assay [8], in [19], in [9] and in [13] was “inactive” in each case. The Potency result in assay [17], in assay [14] and in assay [18] was “inactive” in each case. The Potency is 68.6 µM (active) in assay [11] and 61.1 µM (active) in assay [12].

On to `NC(=O)Nc1ccc(Cl)c(Cl)c1`, for which the molecule was classed as inactive in assay [1], in [3], in assay [4], in assay [5] and in assay [7]. In addition, the Potency result in assay [2], in assay [6], in assay [8], in assay [9] and in [13] was “inactive” throughout. Moreover, the figures for the Potency in assay [20], in assay [11] and in [12] were 48.9 µM (active), 60.9 µM (active) and 60.9 µM (active), respectively.

As for `CN(C)CCOC1=Cc2ccccc2Sc2ccc(Cl)cc21`, the outcome in [1], in [3], in [4], in assay [5] and in assay [7] was inactive. Further, the Potency result in assay [2], in assay [6], in [8] and in assay [19] was “inactive” in each case. In addition, the Potency in [10] is 5.31 µM (active); in [11], 6.68 µM (active); in assay [12], 5.96 µM (active); in assay [15] it was 10.6 µM (active).

On to `CCCOc1ccc(S(=O)(=O)N2CCN(CC)CC2)cc1-c1nc2c(CC)n(Cc3ccccn3)nc2c(=O)[nH]1`, for which the result in [1], in [3], in assay [4], in assay [5] and in assay [7] was inactive. The Potency result in assay [2], in [6], in assay [8], in assay [19], in assay [9] and in [13] was “inactive” throughout. Also, the Potency result in assay [14] and in assay [15] was “inactive” in each case.

For the origin of these results see PubChem BioAssay (Tox21).
